Cycloheximide cs – Cycloheximide Counterscreen for Small Molecule Inhibitors of Shiga Toxin. 300,000 tested, 12% active. cell reporter, cycloheximide protein synthesis inhibition counterscreen. max response, %; in the data active means max response mostly above about 13%, no sharp cut-off; inactive means mostly below about 14%; further: read at 38.3 µM for the half of the compounds with a filed dose; 0% is about no effect
Pf growth 48h – Primary qHTS for delayed death inhibitors of the malarial parasite plastid, 48 hour incubation. P. falciparum luciferase growth in erythrocytes, 48 h. 310,000 tested, 5.9% active. Potency, µM (highest dose often 28.7 µM), inactives show top-dose activity change, negative = inhibition, usual class: inhibitors. AID 504832, 2011; further: potency means the concentration at half of the fitted maximal effect; on the % scale 0 is the no-effect control and ±100 the full control effect
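Growth was read as firefly luciferase luminescence after a 48 h, 37 C, 5% CO2 exposure of compounds to reporter-bearing P. falciparum cultures (0.1% parasitemia, 2% hematocrit final) in Albumax-supplemented RPMI 1640.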
NS1 inh – qHTS Assay for Inhibitors of Influenza NS1 Protein Function | Potency, µM (highest dose often 46.1 µM), without a hit: at the top dose activity, positive = more growth | AID 2326, 2010 | 270,000 tested, 0.4% active; calls by dose curve; further: potency means the concentration at half of the fitted maximal effect; actives are rising curves; nearly all actives have a fitted effect of over 50% in size
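Recovery from NS1-induced slow growth read by OD600 in budding yeast switched to galactose assay medium (pH 6.0, -URA) at 1:100 dilution. Compound 23 nl per well; the matching strain lacking NS1 serves as control.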
Pf growth 96h – Primary qHTS for delayed death inhibitors of the malarial parasite plastid, 96 hour incubation. Potency, µM (doses to about 28.7 µM), for the others: at the highest dose activity change, negative = inhibition, hits mostly inhibitors. P. falciparum luciferase reporter growth, 96 h. 320,000 tested, 6.9% active; further: potency means the concentration at half of the fitted maximal effect; on the % scale 0 is the no-effect control and ±100 the full control effect
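Infected RBCs, 2% Hct / 0.05% parasitemia final; luciferase-reporter P. falciparum; cpd 96 h, 37 C, 5% CO2; luciferase detection reagent; luminescence.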
Shiga inhibitor – A qHTS for Small Molecule Inhibitors of Shiga Toxin; Vero cells, Shiga toxin protein synthesis inhibition reporter; inhibition, % at 38.7 µM; 290,000 tested, 9.2% active; AID 2315, 2010; in the data active means inhibition mostly above about 28%, no sharp cut-off; inactive means mostly below about 43%; further: 0% is about no effect
Giardia FBPA inh – qHTS Assay for Inhibitors of Fructose-1,6-bisphosphate Aldolase from Giardia Lamblia; A8B2U2; purified Giardia FBPA; Potency, µM (titrated, usually from 59.6 µM), without a hit: at the highest dose activity, negative = inhibition, hits mostly inhibitors; 290,000 tested, 0.71% active; further: potency means the concentration at half of the fitted maximal effect; on the % scale 0 is the no-effect control and ±100 the full control effect; nearly all actives have a fitted effect of over 55% in size
Target sequence (A8B2U2 whole entry, looked up): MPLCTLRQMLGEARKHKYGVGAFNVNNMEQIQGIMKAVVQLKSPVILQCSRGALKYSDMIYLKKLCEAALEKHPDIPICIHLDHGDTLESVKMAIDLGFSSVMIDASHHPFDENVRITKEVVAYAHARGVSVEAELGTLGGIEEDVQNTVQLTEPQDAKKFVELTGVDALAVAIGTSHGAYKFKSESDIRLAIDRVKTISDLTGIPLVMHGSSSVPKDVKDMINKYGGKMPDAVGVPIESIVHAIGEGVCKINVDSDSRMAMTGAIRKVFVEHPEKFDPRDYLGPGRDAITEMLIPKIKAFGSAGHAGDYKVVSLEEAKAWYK
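Giardia FBPA (40 nM reagent) was preincubated 10 min at RT with compound (up to 57.5 uM final), then substrate plus GAPDH/TPI/NAD/arsenate coupling system with diaphorase/resazurin was added; resorufin fluorescence (525/598 nm) was read after 20 min.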
Active calls of the source: *; [ ] = another dose, or the depositor's remark. This is a sample that favours compounds with a hit; in the whole collection about 21% have one here. Unless noted, the call rests on the fitted dose curve; in most records, active means well fitted curve in the direction sought with a large enough effect; inconclusive means small, poorly fitted or top-dose-only effect, or another doubt; inactive means no such curve, though single readings can be large; an effect the other way counts as inactive or inconclusive.

For Clc1cccc(Cl)c1CN1CCN(c2ncccn2)CC1 the results were Cycloheximide cs 2.2, Pf growth 48h -8.9%, NS1 inh -17.4%, Pf growth 96h inconclusive, Shiga inhibitor 8.1 and Giardia FBPA inh inconclusive.
For CCOC(=O)c1ccc(COc2ccc(C(C)C)cc2)o1 the results were Cycloheximide cs 73.2*, Pf growth 48h 214.7%, NS1 inh -5.6%, Pf growth 96h 5.4%, Shiga inhibitor 101.8* and Giardia FBPA inh -0.1%.
Screening COc1cccc(NC(=O)c2ccc(NCCCN3CC(C)CC(C)C3)c([N+](=O)[O-])c2)c1 (stereo not given) returned Cycloheximide cs -4.0, Pf growth 48h inconclusive, Pf growth 96h 3.7µM*, Shiga inhibitor -6.9 and Giardia FBPA inh -8.0%.
`Cc1ccc(-c2ccc(CCC(=O)O)n2-c2cccc(C(=O)O)c2)cc1` gave Cycloheximide cs 70.7*, Pf growth 48h 105.1%, NS1 inh 5.7%, Pf growth 96h 3.9%, Shiga inhibitor 151.5* and Giardia FBPA inh -3.3%.
S=C(Nc1ccc2cn[nH]c2c1)Nc1ccccc1Cl was read as Cycloheximide cs 72.6*, Pf growth 48h 114.1%, NS1 inh -4.1%, Pf growth 96h 175.0%, Shiga inhibitor 51.0* and Giardia FBPA inh inconclusive.
For C1CNC(C23CC4CC(CC(C4)C2)C3)=N1 the results were Cycloheximide cs 24.7, Pf growth 48h 6.9%, Pf growth 96h -19.6%, Shiga inhibitor 56.5* and Giardia FBPA inh -1.5%.
For Cc1ccc2c(c1)sc[n+]2Cc1ccccc1 the results were Cycloheximide cs 42.3*, Pf growth 48h 69.0%, NS1 inh 0.2%, Pf growth 96h 21.9%, Shiga inhibitor 81.7* and Giardia FBPA inh -10.3%.
Screening COc1ccc(-c2ccc(SCC(=O)Nc3nnc(C)s3)nn2)cc1 returned Cycloheximide cs 27.7, Pf growth 48h 20.9%, Pf growth 96h inconclusive, Shiga inhibitor 13.0 and Giardia FBPA inh 5.7%.
`Fc1ccc(Nc2ccc3ccccc3n2)c(F)c1` gave Cycloheximide cs 13.4, Pf growth 48h 255.7%, NS1 inh 1.6%, Pf growth 96h 224.9%, Shiga inhibitor 28.4 and Giardia FBPA inh -19.2%.
Screening CCOC(=O)N1N=C(c2ccccc2)CC1(O)C(C)(F)F (stereo not given) returned Cycloheximide cs -2.1, Pf growth 48h 4.1%, NS1 inh 2.1%, Pf growth 96h inconclusive, Shiga inhibitor -7.0 and Giardia FBPA inh 5.2%.
`CCCCS(=O)(=O)N1C2=NC(C(=O)OC)=C(C(=O)OC)[C@@H]3N(C)c4ccccc4[C@]23C[C@H]1C(=O)OC` gave Giardia FBPA inh 4.5%[12.9 µM].
CCN(CC)S(=O)(=O)c1cc(NC(=O)C2Cc3ccccc3C(=O)O2)ccc1C (stereo not given) was read as Cycloheximide cs 26.5*, Pf growth 48h -5.9%, NS1 inh -10.6%, Pf growth 96h 51.5%, Shiga inhibitor 56.1* and Giardia FBPA inh -4.6%.
For CC(C)CCNC(=O)c1onc(CSc2ccncc2)c1C(=O)NCCC(C)C the results were Cycloheximide cs -2.2, Pf growth 48h -17.6%, NS1 inh 3.0%, Pf growth 96h -23.0%, Shiga inhibitor -2.8 and Giardia FBPA inh -3.4%.
For CC(C)=CCN1CCN(Cc2cn[nH]c2C2CCCCC2)CC1CCO (stereo not given) the results were Cycloheximide cs -4.1, Pf growth 48h -6.1%, NS1 inh 0.0%, Pf growth 96h inconclusive, Shiga inhibitor -9.4 and Giardia FBPA inh 8.8%.
Screening C[N+]1(CCC[N+]2(C)C[C@H]3[C@H](C2)[C@H]2C=C[C@@H]3CC2)CCOCC1 (stereo not given in full) returned NS1 inh 5.1%.
Cc1cc[n+](CC[n+]2ccc(C)cc2)cc1 was read as Pf growth 48h -7.2% and Pf growth 96h 13.3%.
`O=C(NCc1ccccc1)C1CCN(S(=O)(=O)c2ccc(N3CCCC3=O)cc2)CC1` gave Cycloheximide cs 4.3, Pf growth 48h inconclusive, NS1 inh 15.6%, Pf growth 96h 14.7µM* and Shiga inhibitor -3.4.
For O=c1c2ccccc2nc(/C=C/c2ccc([N+](=O)[O-])cc2)n1CCCO the results were Cycloheximide cs 6.4, Pf growth 48h -29.4%, NS1 inh -18.4%, Pf growth 96h 45.0%, Shiga inhibitor 14.0 and Giardia FBPA inh -8.8%.
For O=C(O)c1cccc(Cn2c(Cl)c(/C=N/NC(=O)c3ccc(O)cc3)sc2=O)c1 the results were Cycloheximide cs -1.8, Pf growth 48h 3.3%, NS1 inh 7.2%, Pf growth 96h 9.8%, Shiga inhibitor 18.5 and Giardia FBPA inh 11.1%.
`Cn1nnnc1SCc1nnc(-c2ccc(Cl)cc2)o1` gave Cycloheximide cs 28.8*, Pf growth 48h 25.6%, NS1 inh 1.9%, Shiga inhibitor 55.6* and Giardia FBPA inh 4.6%.
Screening CCCN(CC(=O)Nc1ccc(Cl)cc1Cl)C(=O)c1ccc(=O)[nH]c1 returned Cycloheximide cs -2.6, Pf growth 48h 12.3%, NS1 inh 2.6%, Pf growth 96h 2.3% and Shiga inhibitor -7.4.
CCOc1cc2c(cc1OCC)-n1cccc1C(c1cccc(F)c1)NC2 (stereo not given) was read as Cycloheximide cs -1.4, Pf growth 48h 13.1µM*, NS1 inh -2.8%, Pf growth 96h 9.28µM*, Shiga inhibitor -3.9 and Giardia FBPA inh -16.0%.
For CCCN(CC(=O)Nc1ccccc1C)C(=O)/C=C/c1ccc(OCC)c(OC)c1 the results were Pf growth 48h 9.28µM* and Pf growth 96h inconclusive.
Screening COc1ccc(-c2ccc(-c3noc(-c4ccco4)n3)c(OC)n2)cc1 returned Cycloheximide cs 23.1*, Pf growth 48h 49.5%, NS1 inh 15.3%, Pf growth 96h -9.8%, Shiga inhibitor 50.9* and Giardia FBPA inh -2.9%.
Cc1cccc(NS(=O)(=O)c2cccc(C(=O)N3CCCC(C(F)(F)F)C3)c2)c1 (stereo not given) was read as Pf growth 48h -10.6% and Pf growth 96h -1.6%.
Screening Cc1nc2c(=O)n(C)c(=O)[nH]c2n1Cc1ccccc1 returned Cycloheximide cs 36.5*, Pf growth 48h 24.3%, NS1 inh 5.3%, Pf growth 96h -4.0%, Shiga inhibitor 19.8 and Giardia FBPA inh inconclusive.
O/N=C/c1cn(-c2ccccc2)nc1-c1ccccc1 was read as Cycloheximide cs 13.8*, Pf growth 48h 0.8%, NS1 inh -32.2%, Pf growth 96h 16.2%, Shiga inhibitor 12.5 and Giardia FBPA inh -2.8%.
Screening Cc1ccc(NC(=O)Nc2ccc3c(c2)OCO3)c(OC(F)F)c1 returned Cycloheximide cs 48.4*, Pf growth 48h 75.8%, NS1 inh -2.9%, Pf growth 96h 7.5%, Shiga inhibitor 102.7* and Giardia FBPA inh -8.4%.
For O=C(OCCCN1CCCCC1)c1ccc(O)cc1 the results were Cycloheximide cs 0.9, Pf growth 48h 25.2%, NS1 inh 0.0%, Pf growth 96h 2.62µM*, Shiga inhibitor -12.2 and Giardia FBPA inh 2.0%.
